ASM inhibitor: inhibitors of human secretory acid sphingomyelinase; P17405; placental ASM, HMU-PC fluorogenic substrate, 60 min; Potency, µM (highest dose often 57.5 µM), without a hit: at the highest dose activity change, negative = inhibition, hits mostly inhibitors; hit rate 0.006% among 340,000
Target sequence (P17405 47-631 limits assumed): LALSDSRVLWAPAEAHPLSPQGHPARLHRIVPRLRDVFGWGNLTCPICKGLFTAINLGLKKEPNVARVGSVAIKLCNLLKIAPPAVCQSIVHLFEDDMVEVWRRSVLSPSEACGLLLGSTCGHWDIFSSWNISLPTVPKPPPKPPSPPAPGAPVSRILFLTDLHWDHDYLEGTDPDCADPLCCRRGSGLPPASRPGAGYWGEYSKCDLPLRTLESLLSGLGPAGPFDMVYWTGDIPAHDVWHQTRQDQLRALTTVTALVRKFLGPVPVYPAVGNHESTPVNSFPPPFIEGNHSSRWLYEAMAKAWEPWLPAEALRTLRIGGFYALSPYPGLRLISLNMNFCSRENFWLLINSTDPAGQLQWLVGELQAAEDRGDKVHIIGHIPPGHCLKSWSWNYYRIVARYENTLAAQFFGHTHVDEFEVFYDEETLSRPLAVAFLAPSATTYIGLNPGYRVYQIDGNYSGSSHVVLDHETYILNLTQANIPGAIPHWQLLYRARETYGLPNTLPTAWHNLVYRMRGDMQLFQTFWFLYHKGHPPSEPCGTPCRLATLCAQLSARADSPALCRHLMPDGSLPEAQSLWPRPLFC
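Human placenta-derived ASM preincubated with compound 10 min at room temperature, then reacted with 9 uM (final) fluorogenic HMU-PC substrate for 60 min at 37 C. Stop solution raises pH to 10; fluorescence read at Ex 386/Em 447 nm.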
Tb PFK block: blocks T. brucei phosphofructokinase. O15648. T. brucei PFK, ADP-Glo luminescence. Potency, µM (series often up to 57.5 µM), for inactives: top-dose activity, negative = inhibition, hits mostly inhibitors. hit rate 0.17% among 330,000. AID 485367;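 also: 0% = uninhibited 1x PFK enzyme wells and -100% = no-enzyme wells; nearly all actives have a fitted effect of over 60% in size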
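ADP-Glo luminescence quantified ADP after 45 min at room temperature, with 1.25 nM T. brucei PFK, 0.1 mM ATP and 0.5 mM fructose-6-phosphate in pH 8.0 TEA buffer. qHTS titrations up to 57 µM; curves classified by quality.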
KAT2A inh: GCN5L2 (KAT2A) acetyltransferase inhibition | Q92830 | GCN5L2 HAT assay, ThioGlo1 CoA-SH fluorescence | Potency, µM (doses to about 58.9 µM), for the others: at the highest dose activity change, negative = inhibition, actives largely listed as inhibitors | hit rate 0.21% among 390,000; also: % is scaled to controls: 0 for no effect and ±100 for the full control effect
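ThioGlo1-coupled HAT assay: 20nM GCN5L2, 70uM acetyl-CoA, 75uM H3(1-25) peptide, pH 7.5. Fluorescence read at 340/540nm at start and after 20 min at room temperature.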
p53 reactivation: re-activators of mutant p53; H1299 p53-A138V BP100-luciferase reporter, luminescence, 24 h; Potency, µM (top dose mostly 92.2 µM), for inactives: at the highest dose activity change, positive = activation, hits mostly activators; hit rate 0.063% among 320,000; AID 504706; also: % of control where 0% means no effect; nearly all actives have a fitted effect of over 45% in size
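H1299 (p53-null), stable ts p53-A138V + BP100-Luc; 1000 cells/well, Opti-MEM/10% FBS; cpd 4 pt, 1:5; 24 h, 37 deg C, 5% CO2; detection reagent 10 min RT; luminescence.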
A-T KAP1 phos: potential ataxia-telangiectasia treatment | F2112 A-T fibroblasts, KAP-1 phosphorylation AlphaLISA; neocarzinostatin DNA damage 30 min before lysis | Potency, µM (series often up to 57.5 µM), without a hit: at the highest dose activation, most hits filed as activators | hit rate 0.19% among 320,000; also: % of control where 0% means no effect; nearly all actives have a fitted effect of over 45% in size
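ATM-like activity read as KAP-1 phosphorylation via AlphaLISA donor/acceptor antibody pairs after lysis and 6 hr at 25C. Cells were ATM-null patient fibroblasts (F2112, hTERT), dosed 60 min, then exposed to the DSB inducer NCS for 30 min.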
ERG Ets-DNA blk: inhibitors of human ERG Ets domain-DNA interaction; hit rate 0.028% among 370,000; AID 624246; Potency, µM (titrated, usually from 76.9 µM), for inactives: top-dose FP activity, negative = inhibition, most hits filed as inhibitors; P11308; fluorescence polarization, His-ERG Ets domain / labelled DNA; active = well fitted inhibition curve with a large enough effect in the polarisation, with a control signal flat; inconclusive = small, poorly fitted or top-dose-only effect, or effect the other way, or a change in a side signal; inactive = no such curve, though single readings can be large or run the other way; the % refers to the polarisation;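 also: polarization taken with two DNA probes labelled with fluorescein and Texas red; % of control where 0% means no effect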
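His-tagged ERG Ets domain (1 uM in the protein solution; 300mM KCl, 50mM Tris-HCl, 1mM EDTA, 1mM DTT, pH 7.5) received compound, then a probe mix of 5 nM fluorescein-DNA and 100nM Texas-615-DNA. Fluorescence polarization was read for both dyes.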
An asterisk follows results filed as active; ! = not confirmed by another sample. An excerpt weighted towards active compounds, which were near 0.55% of everything screened. Unless noted, calls follow the shape of the dose curve; as a rule, active = well fitted curve in the direction sought with a large enough effect; inconclusive = small, poorly fitted or top-dose-only effect, or another doubt; inactive = no such curve, though single readings can be large; an effect the other way counts as inactive or inconclusive. Potency is read from the fitted curve at half-maximal effect.

`COc1ccc(-c2oc3ccccc3c(=O)c2O)cc1OC` gave KAT2A inh 32µM*.
`COc1ccc(C2c3ccc4ccccc4c3Oc3ncn(CCCO)c(=N)c32)cc1OC` (stereo unspecified) gave ASM inhibitor -6%, Tb PFK block 2%, KAT2A inh -2%, p53 reactivation -2%, A-T KAP1 phos 40µM* and ERG Ets-DNA blk 0%.
Cc1ccccc1CS(=O)(=O)CCC(=O)NCCCN1CCN(c2ccccc2F)CC1 was read as ASM inhibitor 0%, Tb PFK block -1%, KAT2A inh -11%, p53 reactivation -5%, A-T KAP1 phos -4% and ERG Ets-DNA blk -11%.
Screening CCN(CC)c1ccc2c(C)c(Cl)c(=O)oc2c1 returned ASM inhibitor inactive, Tb PFK block 0%, KAT2A inh -3%, p53 reactivation 1%, A-T KAP1 phos 2% and ERG Ets-DNA blk 4%.
`Clc1ccc(C(c2ccccc2Cl)C(Cl)Cl)cc1` (stereo unspecified) gave ASM inhibitor -12%, Tb PFK block -15%, KAT2A inh -11%, p53 reactivation 11%, A-T KAP1 phos 28µM* and ERG Ets-DNA blk -8%.
For CC(=O)/C=C/c1ccccc1Oc1c(F)c(F)nc(F)c1F the results were ASM inhibitor -1%, Tb PFK block -14%, KAT2A inh -2%, p53 reactivation inconclusive, A-T KAP1 phos 32µM* and ERG Ets-DNA blk -4%.
`CCSc1nc2ccccc2n1C(=O)/C=C/c1ccc(OC)c(OC)c1` gave ASM inhibitor -16%, Tb PFK block inconclusive, KAT2A inh -9%, p53 reactivation -16%, A-T KAP1 phos 22µM* and ERG Ets-DNA blk 6%.
For COc1cc2ccc(=O)oc2c(O[C@@H]2O[C@H](CO)[C@@H](O)[C@H](O)[C@H]2O)c1O the results were ASM inhibitor inactive, Tb PFK block 10%, KAT2A inh 22µM*, p53 reactivation 2%, A-T KAP1 phos -2% and ERG Ets-DNA blk 1%.
For Cc1ccc2nc(-c3ccc(-c4cccc(Cl)c4)cc3)c(NCc3ccccc3)n2c1 the results were ASM inhibitor 241%, Tb PFK block 0%, KAT2A inh -18%, p53 reactivation 0%, A-T KAP1 phos 25µM* and ERG Ets-DNA blk -9%.
Screening COc1cc(N=c2ssnc2Cl)cc(OC)c1 returned ASM inhibitor 0%, Tb PFK block inconclusive, KAT2A inh 22µM*, p53 reactivation -6%, A-T KAP1 phos -4% and ERG Ets-DNA blk -5%.
`COCCn1c(C)c(C)c(S(=O)(=O)c2ccccc2)c1N` gave ASM inhibitor 13%, Tb PFK block 0%, KAT2A inh -10%, p53 reactivation 0%, A-T KAP1 phos 0% and ERG Ets-DNA blk 35µM*.
`CCOC(=O)CCC(=O)O[C@H]1C(O[C@@H]2C(C)[C@H](O[C@H]3C[C@@](C)(OC)C(O)C(C)O3)C(C)C(=O)OC(CC)[C@@](C)(O)C(O)[C@H](C)C(=O)C(C)C[C@]2(C)O)OC(C)CC1N(C)C` (stereo partly specified) gave KAT2A inh 3%.
COc1ccc([N+](=O)[O-])c(OC)c1C(=O)NC(=O)Nc1c(C)cccc1C was read as ASM inhibitor -2%, Tb PFK block 1%, KAT2A inh -2%, p53 reactivation 7%, A-T KAP1 phos -14% and ERG Ets-DNA blk -2%.
Screening O=C(Nc1ncc2c(n1)-c1ccccc1CC2)c1cccc(Cl)c1 returned ASM inhibitor 0%, Tb PFK block 3%, KAT2A inh 3.2µM*, p53 reactivation -2%, A-T KAP1 phos -3% and ERG Ets-DNA blk -5%.
For COc1cccc(C2CC(=O)N3CN(C4CCCCC4)CSC3=C2C#N)c1 (stereo unspecified) the results were KAT2A inh inconclusive and ERG Ets-DNA blk -2%.
Cc1cccc(N2CCN(C(=O)c3ccc4c(c3)NC(=O)C(CSCc3cccc(F)c3)N4)CC2)c1C (stereo unspecified) was read as Tb PFK block 1%, KAT2A inh 28µM*, p53 reactivation -4% and A-T KAP1 phos -13%.
Screening CC(=O)Nc1cc(C(=O)OCC(=O)c2ccc(C)cc2)ccc1C returned ASM inhibitor 1%, Tb PFK block 1%, KAT2A inh -11%, p53 reactivation 28µM*, A-T KAP1 phos -11% and ERG Ets-DNA blk -2%.
`Oc1cc2cc(CCN3CCN(c4nsc5ccccc45)CC3)c(Cl)cc2[nH]1` gave KAT2A inh -7%.
`O=C(CCS(=O)(=O)c1ccc(Br)cc1)NCc1ccc(F)cc1` gave ASM inhibitor 3%, Tb PFK block 24µM*, KAT2A inh -10%, p53 reactivation 5%, A-T KAP1 phos 16% and ERG Ets-DNA blk 1%.
For O=C(Nc1ccc2c(c1)OCCO2)c1c(F)cccc1F the results were ASM inhibitor -3%, Tb PFK block -2%, KAT2A inh -10%, p53 reactivation 22µM*, A-T KAP1 phos 4% and ERG Ets-DNA blk 4%.
Screening CCc1nc(N2CCCCC2)c2oc3ccccc3c2n1 returned ASM inhibitor -12% and ERG Ets-DNA blk -1%.
`CCN(CC)c1ccc2c(C)cc(=O)oc2c1` gave ASM inhibitor inactive, Tb PFK block 7%, KAT2A inh -10%, p53 reactivation -4%, A-T KAP1 phos 32µM* and ERG Ets-DNA blk -9%.
For CC(C)(C)c1ccc(S(=O)(=O)c2cnc(SCC(=O)Nc3ccc(F)c(Cl)c3)[nH]c2=O)cc1 the results were KAT2A inh 28µM* and ERG Ets-DNA blk 11%.
For Cc1ccc(C(=S)NCS(=O)(=O)c2ccc(C)cc2)cc1 the results were ASM inhibitor 0%, Tb PFK block 27µM*, KAT2A inh -2%, p53 reactivation 1%, A-T KAP1 phos -2% and ERG Ets-DNA blk -6%.
`Clc1nssc1=Nc1ccc(Br)cc1` gave ASM inhibitor -9%, Tb PFK block inconclusive, KAT2A inh 8.9µM*, p53 reactivation 10%, A-T KAP1 phos -3% and ERG Ets-DNA blk 3%.
Screening O=C1/C(=C/c2ccccn2)COc2ccccc21 returned ASM inhibitor 3%, Tb PFK block -5%, KAT2A inh -4%, p53 reactivation 4%, A-T KAP1 phos inconclusive and ERG Ets-DNA blk -9%.
`O=C(CSc1nc2c(oc3ccccc32)c(=O)n1-c1ccccc1)Nc1ccc(F)c(Cl)c1` gave KAT2A inh -3% and ERG Ets-DNA blk 10%.
`CCc1ccc(CNC(=O)c2c(C)oc3ncnc(N4CCOCC4)c23)cc1` gave KAT2A inh 26% and ERG Ets-DNA blk -2%.

Screening data deposited in PubChem BioAssay by National Center for Advancing Translational Sciences (NCATS).
